# Experimental data taken from PubChem BioAssay (NCATS).
# The source made the active and inactive calls. The call rests on the fitted dose curve; in most records, active means well fitted inhibition curve with a large enough effect; inconclusive means small, poorly fitted or top-dose-only effect; inactive means no such curve, though single readings can be large or run the other way.
# Target: Single-stranded DNA cytosine deaminase (Homo sapiens) (UniProt Q9GZX7)
# Experiment: Validation qHTS assay for inhibitors of Activation Induced Cytidine Deaminase (AID): AID signal (AID 1347429)
# Settings: Recombinant AID, FRET ssDNA deamination with UDG, fluorescence; series mostly up to 115 µM; activity change, negative = inhibition: at the top concentration
# Excerpt: Assay Provider (PI) Patricia Gearhart Ph.D. National Institute on Aging National Institute of Health (NIH), Bethesda, MD Assay Provider (PI) Rahul Kohli Ph.D. Perelman School of Medicine University of Pennsylvania, Philadelphia, PA Activation-Induced Deaminase (AID) is a cytosine deaminase which converts cytosine into uracil within stretches of ssDNA. The presence of uracil in DNA initiates a cascade of mutagenic DNA repair to introduce point mutations and DNA double strand breaks. Specific targeting of AID to the immunoglobulin heavy chain loci (Igh) promotes mutagenesis in the antibody variable region for somatic hypermutation (SHM) or switch regions leading to class switch recombination (CSR). However, AID also plays a role in accumulating unnecessary mutations across the genome. Mis-targeting of AID results in the initiation of tumor development and leads to greater drug resistance among cancer cells when continually expressed. To identify an AID inhibitor, a small molecule library will be screened in collaboration with NCATS core facility at NIH. To confirm biological function, inhibitors will be examined in an in vitro murine B-cell activation assay and subsequent secondary validation screens. Top molecules will be further screened to identify inhibitory efficacy against a wild type primary splenocytes assay. Using these approaches, we hope to identify a small molecule with great efficacy and low toxicity for use as a molecular probe to further characterize AID's intricacies, or even as a therapeutic. A FRET based analysis of cytosine deamination, was developed to identify potential inhibitors of AID catalytic activity. This screen has two signal output, Read 1 evaluates the AID inhibition response. The second readout (Read 2) evaluates UDG response and is uses as a counterscreen to exclude false positive inhibitors. Inhibition in AID and inactivity in the UDG signal is the desired outcome for this assay.
# PROTOCOL TABLE SEQUENCE No. (e.g., 1, 2, 3, etc.); […] (e.g., Cells, Incubation, Reagent, etc.); VALUE; DESCRIPTION 1a; Reagent; 3 uL; [4/3x] […] 250 nM DJC20 / 250 nM DJC23 [Substrate] 5; Time; 4 hr; incubation at room temperature 6; Reagent; 4 uL; [2x] 250 mM NaOH 7; Time; 15 sec; centrifuge at 1000 rpm 8; Time; 30 min; incubation at room temperature 9a; Detection; fluorescence (Read 1: AID); EnVision (PerkinElmer) plate reader, 540 excitation and 590 emission filters 9b; Detection; fluorescence (Read 2: UDG); EnVision (PerkinElmer) plate reader, 560 excitation and 665 emission filters NOTES (numbers refer to sequence above) 1a; Reagents were dispensed in a medium-binding black solid-bottom Greiner plates (789176F) using a BioRptr liquid dispenser. Dispense 3 uL of [4/3x] 1 uM AID (provided by Kohli lab) and [4/3x] 2 U/mL UDG (NEB M0280L) into columns 1, 2, 5 to 48. 1b; Dispense 3 uL of [4/3x] 2 U/mL UDG into column 3. 1c; Dispense 3 uL of [4/3x] 1 uM AID into column 4. 2a; Compound ([…] [uM] (0.64; 3.2; 16; 80; 400; 2,000; 10,000; 20,000) double pin-transferred (Dip Factor = 2) using the Kalypsys (Wako USA) pintool equipped with a 1536 pinhead for a final concentration range of 7.32 nM - 114 uM. 2b; 10 mM Aurintricarboxylic Acid (Sigma A1895) (ATA, 8-point, n = 2, 1:2.5 dilution in column 2) double pin-transferred (Dip Factor = 2) using the Kalypsys (Wako USA) pintool equipped with a 1536 pinhead for a [final] range of 186 nM - 114 uM. 3; Room temperature incubation. 4; Dispense 1 uL of substrate mixture from the Kohli lab [4x] […] DJC20 and [4x] 250 nM DJC23 into columns 1 to 48 . 5; Room temperature incubation. 6; Dispense 4 uL of substrate mixture [2x] 250 mM NaOH into columns 1 to 48. 7; Centrifugation step to remove bubbles. 8; Room temperature incubation 9a; Fluorescence signal (column label AID) was read using the EnVision plate reader. Excitation filter = 540(8) nm, barcode = 311; Emission filter = 590(20) nm, barcode = 217; Mirror = D555, barcode = 405. […]
# On the % scale 0 is the no-effect control and ±100 the full control effect; potency means the concentration at half of the fitted maximal effect.
# Chain of Single-stranded DNA cytosine deaminase (Homo sapiens) (Q9GZX7 whole entry, looked up): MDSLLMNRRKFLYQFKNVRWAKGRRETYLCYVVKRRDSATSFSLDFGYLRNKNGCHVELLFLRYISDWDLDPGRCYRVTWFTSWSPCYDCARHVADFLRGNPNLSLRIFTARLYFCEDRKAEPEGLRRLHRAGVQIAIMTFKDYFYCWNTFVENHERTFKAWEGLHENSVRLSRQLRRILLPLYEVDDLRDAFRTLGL
SMILES,Potency,"activity change, negative = inhibition"
CN1CC[C@@]2(C)c3cc(O)ccc3N(C)C12 (stereo not given in full),12.6 µM (active),–
CC(=O)NBr,–,3.73% (inactive)
CN1CCC(c2c[nH]c3ccc(O)cc23)CC1,–,70.6% (inactive)
NC(Cc1cc(O)c(O)cc1O)C(=O)O (stereo not given),3.98 µM (active),–
CNc1ccc2oc(C[C@H]3O[C@@]4(CC[C@H]3C)O[C@H]([C@H](C)C(=O)c3ccc[nH]3)[C@H](C)C[C@H]4C)nc2c1C(=O)O,–,-7.58% (inactive)
NC(N)=NOCC[C@H](N)C(=O)O,–,-5.04% (inactive)
CCCn1c(C)c(C(=O)c2ccc3ccccc3c2)c2ccccc21,–,-14.8% (inactive)
C[N+](C)(C)CC#CCN1CCCC1=O,–,-3.21% (inactive)
O=C(O)c1cc[c]([Hg][Cl])cc1,–,4.25% (inactive)
CCCn1c(=O)c2[nH]c(C3CCCC3)nc2n(CCCOC(=O)c2ccc(S(=O)(=O)F)cc2)c1=O,–,28.8% (inactive)
C[N+](C)(C)CCOC(=O)CBr,–,13% (inactive)
CO[C@H]1CC=C2CCN3CCC4=C(CC(=O)OC4)[C@]23C1,–,24.3% (inactive)
CC(=O)c1c(O)c(C)c(O)c(Cc2c(O)c3c(c(C(=O)/C=C/c4ccccc4)c2O)OC(C)(C)C=C3)c1O,31.6 µM (active),–
NCCc1ccc(S(=O)(=O)F)cc1,–,9.56% (inactive)
CN1CCc2cc(O)cc3c2[C@H]1Cc1ccc(O)c(O)c1-3,–,42.8% (inactive)
CCCN1CCc2cc(O)cc3c2[C@H]1Cc1ccc(O)c(O)c1-3,–,39.1% (inactive)
C=CCN1CCc2cccc3c2[C@H]1Cc1ccc(O)c(O)c1-3,–,21% (inactive)
CC(N)Cc1c[nH]c2ccc(OCc3cccs3)cc12 (stereo not given),–,24.2% (inactive)
C[N+]1(C)CCN(c2ccccc2)CC1,–,4.91% (inactive)
C=CCN1CC[C@]23c4c5ccc(O)c4O[C@@H]2/C(=N/N=C2\CC[C@@]4(O)C6Cc7ccc(O)c8c7[C@@]4(CCN6CC=C)[C@@H]2O8)CC[C@@]3(O)C1C5,–,33% (inactive)

SMILES,Potency,"activity change, negative = inhibition"
CCCCCCC(C)(C)c1ccc([C@@H]2C[C@H](O)CC[C@H]2CCCO)c(O)c1,–,21% (inactive)
COc1ccc2c(c1)C13CCCCC1C(C2)N(C)CC3 (stereo not given),–,12.5% (inactive)
NCC(O)c1cc(O)c(O)cc1F (stereo not given),–,27.7% (inactive)
COC(=O)N1CCN(C(=O)Cc2ccc(Cl)c(Cl)c2)C(CN2CCCC2)C1 (stereo not given),–,24.9% (inactive)
OC1CCCCC1N1CCC(c2ccccc2)CC1 (stereo not given),–,12.5% (inactive)
O=[N+]([O-])c1cc(O)c(O)c([N+](=O)[O-])c1,–,-13.2% (inactive)
O=[N+]([O-])/C=C/c1ccc2c(c1)OCO2,–,78.5% (inactive)
Cc1cc([C@@H]2CCCN2C)on1,–,38.7% (inactive)
O=C1C=CC(=O)C=C1,–,17.5% (inactive)
CCCN(CCC)CCc1c[nH]c2ccc(C(N)=O)cc12,–,36.4% (inactive)
C[C@@H]1O[C@@H](O[C@H]2C[C@@H](O)[C@]3(CO)[C@@H]4C(CC[C@]3(O)C2)[C@@]2(O)CC[C@H]([C@@H]3COC(=O)C3)[C@@]2(C)C[C@H]4O)[C@H](O)[C@H](O)[C@H]1O (stereo not given in full),–,15% (inactive)
CCN(CCCl)Cc1ccccc1Br,–,-8.91% (inactive)
O=[N+]([O-])c1ccc2nc(N3CCNCC3)ccc2c1,–,140% (inactive)
N[C@@H](Cn1oc(=O)[nH]c1=O)C(=O)O,–,-1.55% (inactive)
C[Se]C[C@H](N)C(=O)O,–,15% (inactive)
NC(Cc1ccc(N(CCCl)CCCl)cc1)C(=O)O (stereo not given),–,-3.88% (inactive)
CCCN1CCC[C@@H](c2cccc(O)c2)C1,–,25.7% (inactive)
C[N+](C)(C)CC#CCOC(=O)Nc1cccc(Cl)c1,–,18.7% (inactive)
Cc1o[nH]c(=O)c1CC(N)C(=O)O (stereo not given),–,19.4% (inactive)
CC(C)[C@@]1(NC(=O)[C@@H]2C[C@@H]3c4cccc5[nH]cc(c45)C[C@H]3N(C)C2)O[C@@]2(O)[C@@H]3CCCN3C(=O)[C@H](Cc3ccccc3)N2C1=O,–,145% (inactive)
